Screening results (PubChem BioAssay)
aSyn rescue: qHTS of alpha-syn Inhibitors. Yeast expressing alpha-synuclein, growth rescue, BacTiter-Glo, 24 h. Potency, µM (titrated, usually from 46.1 µM), without a hit: at the highest dose growth rescue (activation), actives largely listed as activators. 370,000 tested, 0.14% active; note: % of control where 0% means no effect; nearly all actives have a fitted effect of over 65% in size
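Readout is rescue of growth in alpha-synuclein-expressing yeast, so inhibitors of toxicity appear as activators. Growth after 24 hr at 30 deg C in galactose medium is quantified by luminescence.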
FUS yeast rescue: qHTS for Suppressors of FUS Proteinopathy: Primary screen using FUS-linked yeast assay; AID 1347120, 2019; 390,000 tested, 0.24% active; Potency, µM (series often up to 76.6 µM), most hits filed as activators; S. cerevisiae FUS-expressing, growth rescue, OD600, 24 h;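 note: plate controls were DMSO vehicle for no effect and reference control for full effect; nearly all actives have a fitted effect of over 55% in size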
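Galactose (2%) drives FUS expression in yeast precultured in raffinose; seeding density OD 0.005. Test compounds incubated 24hr at 30C and 99% humidity before absorbance at 600 nm was measured.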
Abeta yeast res: qHTS for compounds that reverse cellular toxicity of Amyloid beta (A-beta) peptide in yeast: Primary Screen; yeast expressing A-beta42, growth rescue, OD600, 48 h; response scale: 0% DMSO, 100% iron-clioquinol control; Potency, µM (doses to about 46.1 µM), actives largely listed as activators; 410,000 tested, 0.063% active; note: nearly all actives have a fitted effect of over 55% in size
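Growth rescue measured by 600 nm absorbance after 48 h yeast culture at 30 C with compound. Values normalized between DMSO and an equimolar ferric chloride plus clioquinol control.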
TDP43 rescue: qHTS of TDP-43 Inhibitors. TDP-43 expressing yeast growth rescue, BacTiter-Glo, 24 h. Potency, µM (top dose mostly 46.1 µM), without a hit: at the highest dose growth rescue (activation), hits mostly activators. 410,000 tested, 1.8% active; note: % of control where 0% means no effect; nearly all actives have a fitted effect of over 50% in size
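Luminescence from BacTiter-Glo reports growth of TDP-43-expressing yeast after 24 hr at 30 deg C with compound. Cells were raffinose-pregrown to mid-log, then seeded in galactose medium at OD600=0.02.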
* hit, by the source's call; i = inactive; ? = inconclusive; · = no result shown; [ ] = dose if it differs, or a comment. Sampled rows, rich in hits. Any-hit rate of the full collection: about 2.1%. Calls come from the whole dose curve; as a rule, active = well fitted curve in the direction sought with a large enough effect; inconclusive = small, poorly fitted or top-dose-only effect, or another doubt; inactive = no such curve, though single readings can be large; an effect the other way counts as inactive or inconclusive. Potency is the fitted concentration of half-maximal effect.

SMILES	aSyn rescue	FUS yeast rescue	Abeta yeast res	TDP43 rescue
COC(=O)c1ccc(COC(=O)c2ccccc2OC)cc1	10%	i	i	28%
CCc1ccc2c(c1)c(=O)c(S(=O)(=O)c1ccc(F)cc1)cn2CC(=O)Nc1ccccc1OC	·	i	i	15%
CCN(CC)S(=O)(=O)c1cccc(C(=O)N2CC(O)CC2C(=O)O)c1 (configuration not stated)	-16%	i	i	-13%
NC1=NC(c2cccc(Cl)c2)n2c(nc3ccccc32)N1 (configuration not stated)	·	i	i	22%
CC1CCCCN1C(=O)CCC(=O)Nc1nnc(C(F)(F)F)s1 (configuration not stated)	2%	i	i	22%
C#CCOCCOCCOCCNc1nc(N2CCN(C(=O)CCCCCCCCCCNC(=O)[C@@H](CCSC)n3cc(CCO)nn3)CC2)nc(N2CCN(C(=O)CCCCCCCCCCNC(=O)[C@H]([C@@H](C)CC)n3cc(CCCCN=C(N)N)nn3)CC2)n1	-64%	8.9µM*	i	5%
Cc1ccc2c(c1)N(Cc1ccccc1)C(=O)C(C)O2 (configuration not stated)	13%	i	i	?
Cc1cccc(OCC(=O)NCC(c2cccs2)N2CCOCC2)c1 (configuration not stated)	1%	i	i	24%
Cc1cc(-c2c(C)[nH]n(-c3ccc(Cl)cc3)c2=O)n[nH]1	?	?	i	22µM*
Cc1c(C(=O)OC2CCCC2C)[nH]c2c1C(=O)CCC2 (configuration not stated)	-13%	i	i	20µM*
COc1cccc(NC(=O)CSC2=Nc3ccccc3C3=NC(CC(=O)NCc4ccccc4OC)C(=O)N23)c1 (configuration not stated)	·	35µM*	i	-4%
CC1=C(C(=O)Nc2ccc(C)cc2Cl)C2(CCCCCC2)OC1=O	·	i	i	29%
CC1(c2ccc(Cl)cc2)CC(C)(C)N(C(=O)c2ccccc2)c2ccccc21 (configuration not stated)	·	i	i	-9%
Cc1ccc(C2OC34CCCCCC3C(C#N)(C(=N)O4)C2(C#N)C#N)cc1 (configuration not stated)	-30%	i	i	1.3µM*
Cc1ccccc1-c1nc2scc(CCNC(=O)c3ccco3)n2n1	·	i	i	18µM*
Cc1ccc(N=c2c([N+](=O)[O-])nn(-c3ccccc3)n2O)c(C)c1	5%	i	i	23%
CN(C)S(=O)(=O)c1cccc(NC(=O)c2cc3c(=O)n4ccccc4nc3s2)c1	1%	i	i	-15%
Cc1ccc(-n2ccnc(NCc3cccs3)c2=O)cc1C	·	i	i	16µM*
Cc1cccc(/C(N)=N/OC(=O)c2cccnc2)c1	-8%	i	i	11µM*
COc1cc(NC(=O)c2nc3cc(C)c(C)cc3n(C)c2=O)cc(OC)c1OC	·	i	i	19%
COc1cccc(/C=C/c2ccc3cccc(O)c3n2)c1OC	18µM*	i	i	14µM*
Cc1c(Cl)ccc2sc(N3CCN(C(=O)c4ccco4)CC3)nc12	·	?	i	32µM*
CC(NC(=O)c1ccc2c(c1)N(Cc1ccc(Cl)cc1)C(=O)c1ccccc1S2=O)c1ccccc1 (configuration not stated)	·	25µM*	i	-6%
C=CCNC(=O)N1CCc2[nH]c3ccc(F)cc3c2C1	-1%	i	i	13%
Cc1cc(C)cc(C(=O)O/N=C(\N)c2ccc(Br)cc2)c1	1%	i	i	35µM*
SMILES	aSyn rescue	FUS yeast rescue	Abeta yeast res	TDP43 rescue
CCCCOc1ccc(CNC(=O)CN2C(=O)CCn3nc(-c4cn(C)c5ccccc45)cc32)cc1	·	i	i	2%
Cc1cccc2c1nc(-c1ccccc1)n1cnnc21	2%	i	i	14µM*
O=C(COC(=O)c1nc(Cl)ccc1Cl)NC(=O)c1ccccc1	-6%	i	i	-1%
CC(C)OC(=O)C1C(=O)CC(C)(O)C(C(=O)OC(C)C)C1c1cccc([N+](=O)[O-])c1 (configuration not stated)	0%	i	i	-5%
Cc1cc(Nc2cccc(Cl)c2)nc2ccc(NC(=O)c3cncc(Br)c3)cc12	·	32µM*	i	22µM*
Cc1ccc(C2=NS(=O)(=O)N(C)C(C(=O)Nc3ccc(F)cc3F)=C2)cc1	6%	i	i	6%
COCCNC(=O)c1ccc(CSc2nc3ccccc3s2)cc1	-3%	i	i	?
COc1cc(SC)ccc1C(=O)NCCOc1ccc(Cl)cc1	0%	·	i	18µM*
CCNc1nc(N)nc(-c2cc(Cl)ccc2O)n1	2%	i	i	3.2µM*
CCOC(=O)c1c(NC(=O)CSc2nnc(N)s2)sc(C)c1-c1ccc(C)cc1	-17%	i	i	1%
N#Cc1ccccc1OCC(=O)OCC(=O)c1c[nH]c2ccccc12	-4%[1.84 µM]	i	i	26%
CNc1c(C(=O)O)ccc2c1C(=O)c1ccccc1C2=O	-7%	i	i	-9%
O=C1C(Br)=Cc2cccc3cccc1c23	0%	i	i	14µM*
Cc1ccc(-c2noc(C3CCCN(C(=O)c4c(F)cccc4F)C3)n2)cc1 (configuration not stated)	-16%	i	i	-7%
O=C(NCCc1csc2nc(-c3cccc(F)c3)nn12)c1ccc(Br)o1	·	i	i	35µM*
c1ccc(Nc2nc(-c3cccnc3)cs2)nc1	-2%	i	i	15%
S=C(Nc1nc2c(s1)CCCC2)NC1CC1	2%	i	8.9µM*	26%
O=c1sc(Nc2ccccc2)nc2ccsc12	14%	i	i	18µM*
CCC/C(=C1/c2ccccc2C(=O)N1c1ccccc1)c1ccc2[nH]ccc2c1	-44%	i	i	14µM*
Cc1ccc(S(=O)(=O)Nc2ccc(O)c3ncccc23)cc1	?	i	?	28%
O=C(CSc1cccc[n+]1[O-])C12CC3CC(CC(C3)C1)C2	7%	i	?	14µM*
Cc1ccc(C(=O)O/N=C(\c2ccccc2)c2ccncc2)cc1	0%	i	i	16%[9.22 µM]
CCCNC(=O)c1cnn2c(C(F)F)cc(-c3ccccc3)nc12	·	i	i	13µM*
CN(C(=O)CCc1nc(-c2ccccc2F)no1)c1ccc(Cl)cc1	·	i	i	22µM*
COc1ccc(N2CC(NC(=O)N3CCc4ccccc43)CC2=O)cc1OC (configuration not stated)	-7%	i	i	-3%
SMILES	aSyn rescue	FUS yeast rescue	Abeta yeast res	TDP43 rescue
O=C1CC(c2ccccc2)CC(O)=C1C=NCCc1ccccc1 (configuration not stated)	5%	i	i	17%
Clc1ccc(-c2noc3ncnc(NC4CCCCC4)c23)cc1	·	i	i	35µM*
Cc1noc(NS(=O)(=O)c2ccc(N/C=C/C(=O)c3cccnc3)cc2)c1C	20µM*	i	i	-1%
Cc1ccccc1C(=O)OCn1nnc2ccccc2c1=O	25%	i	i	14µM*
O=C(Nc1ccc(F)c(Cl)c1)C1CCCCC1	-3%	i	i	18µM*
CC(C)(C)NS(=O)(=O)c1ccc(OCC(=O)NCC2CCCO2)cc1 (configuration not stated)	-1%	i	i	-16%
